Data on twelve compounds can be found in PubChem BioAssay (NCATS).

Results filed as inconclusive are left out. Active and inactive are the calls of the source. Calls follow the shape of the dose curve; as a rule, active = well fitted cell-killing curve with a large enough effect; inconclusive = small, poorly fitted or top-dose-only effect, or effect the other way; inactive = no such curve, though single readings can be large or run the other way.
Potency is read from the fitted curve at half-maximal effect.

The test in a line: Quantitative highthroughput screen to assess conditional lethalithy of SEM cells grown in RPMI1640 with unreated serum (RPMI+s) (AID 1963883). Also: nearly all actives have a fitted effect of over 35% in size.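 As to viability: 100% = DMSO wells and 0% = empty wells without cells.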 As to conditions: SEM B-ALL cells, CellTiter-Glo viability, 48 h; series mostly up to 45.8 µM; viability: at the top concentration. A digest of the protocol: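 Each medium arm—HPLM with 10% dialyzed FBS, or RPMI1640 with 5 mM glucose and 10% untreated or dialyzed FBS—was screened against an 11-point, 3-fold compound titration for 48 h at 37 °C, with CellTiter-Glo luminescence as endpoint.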
A general note: Cellular ATP, detected with luciferase, serves as a proxy for viable cell number.
Usually viability stands for a read-out of living cells in per cent, often relative to untreated cells. Take `COc1cc2c(cc1OC)[C@@H]1Cc3ccc(OC)c(OC)c3CN1CC2`: the “viability” value is 86% (inactive).

`CCCCC[C@H](O)C=C[C@H]1[C@H](O)CC(=O)[C@H]1CCCCCCC(=O)O`: the Potency was 4.18 µM (active). Turning to `C[C@@H](Oc1ccc2[nH]nc(C=Cc3cnn(CCO)c3)c2c1)c1c(Cl)cncc1Cl`, the Potency is 0.264 µM (active).

As for `COc1cc(CNC(=O)CCCCC=CC(C)C)ccc1O`, the Potency was 0.526 µM (active). Same read-out and setting: then `Nc1nc(F)nc2c1ncn2[C@@H]1O[C@H](COP(=O)(O)O)[C@@H](O)[C@H]1O`, with 8.33 µM (active); and `CN(C)CCOc1ccc(C(=C(CCCl)c2ccccc2)c2ccccc2)cc1`, with 3.32 µM (active); and `CCOC(=O)N1CCN([N+]([O-])=NOc2ccc([N+](=O)[O-])cc2[N+](=O)[O-])CC1`, with 4.18 µM (active). Turning to `CC[C@@]1([C@@H]2O[C@@H]([C@H]3O[C@@](O)(CO)[C@H](C)C[C@H]3C)C[C@H]2C)CC[C@H]([C@]2(C)CC[C@]3(C[C@H](O)[C@@H](C)[C@@H]([C@@H](C)[C@@H](OC)[C@H](C)C(=O)O)O3)O2)O1`, the Potency is 0.457 µM (active). In the case of `Fc1ccc([C@@H]2CCNC[C@H]2COc2ccc3c(c2)OCO3)cc1`, the Potency is 14.8 µM (active).

Consider `CS(=O)(=O)Oc1ccc2c(NC(N)=O)c(C(=O)c3ccc(Cl)cc3Cl)oc2c1`, for which the “viability” value was 98.4% (inactive). `CON=C(C(=O)N[C@@H]1C(=O)N2C(C(=O)O)=C(CSC(=O)c3ccco3)CS[C@H]12)c1csc(N)n1`: the “viability” value was 109% (inactive). For the compound `CON=C(C(=O)N[C@@H]1C(=O)N2C(C(=O)OCOC(=O)C(C)(C)C)=C(C=Cc3scnc3C)CS[C@H]12)c1csc(N)n1`, the Potency was 9.35 µM (active).
